Molecules are shown by their SMILES. Hit rate of the full screen: of about 2,400 compounds, about 2,200 (92%) were called active.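 The calls were made as follows: active = mean inhibition over triplicate runs exceeds the cutoff derived for the earlier primary screen (cut at about 25% in these data); inactive = the rest.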 The set was probably picked from earlier hits. The list shows a part of the results.

Sequence of Platelet-activating factor acetylhydrolase IB subunit alpha2 (Homo sapiens) (P68402 whole entry, looked up): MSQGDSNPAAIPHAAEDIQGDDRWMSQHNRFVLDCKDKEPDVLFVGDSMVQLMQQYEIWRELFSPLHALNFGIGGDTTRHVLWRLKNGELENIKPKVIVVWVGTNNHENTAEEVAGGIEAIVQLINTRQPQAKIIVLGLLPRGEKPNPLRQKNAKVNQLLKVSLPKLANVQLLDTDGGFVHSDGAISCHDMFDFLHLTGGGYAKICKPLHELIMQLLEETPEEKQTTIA

This assay addresses Platelet-activating factor acetylhydrolase IB subunit alpha2 (Homo sapiens) (UniProt P68402). In words: inhibition of human PAFAH1B2 catalytic subunit – biochemical, fluorescence polarization, FP-rhodamine probe, triplicate, confirmation (AID 493034).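 Also: 0% = enzyme with DMSO and 100% = wells lacking PAFAH1B2 protein; inhibitors lower polarization by leaving the probe unbound.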 As to conditions: recombinant PAFAH1B2, FP-rhodamine probe fluorescence polarization; at 3.39 µM; stronger effect = higher value. (Fluorescence polarisation rises when a labelled molecule tumbles more slowly, as on binding a larger partner.)
By inhibition is commonly meant the share of the control response that was lost under treatment. As to `O=C(N/N=C/c1c(O)n(Cc2ccc(F)cc2)c(=S)[nH]c1=O)c1ccncc1`, the inhibition is 40.2% (active).

In the case of `NP(=O)(OCCCc1ccccc1)Oc1ccccc1` (configuration not stated), the inhibition was 51.6% (active). Turning to `O=c1[nH]c(=S)n(CCC2=CCCCC2)c(O)c1/C=N/Nc1ccccc1`, the inhibition is 29.8% (active). For the molecule `Cc1ccc(Sc2ccc(C=C3C(=O)N(C)C(=O)N(C)C3=O)o2)cc1`, the inhibition is 62.6% (active). To `COC(=O)C1=C(c2ccc(C(C)=O)cc2)C[C@@H]2CC[C@H]1N2C(=O)NCc1ccc(F)cc1` belongs 23.9% (inactive). To `COC(=O)C1=C(c2ccc(C(C)=O)cc2)C[C@@H]2CC[C@H]1N2C(=O)NCc1ccc(C(F)(F)F)cc1` belongs 28% (active); to `CNC(=O)O/N=C(\N)Cc1csc2ccc(Cl)cc12`, 54.9% (active); to `O=C(N/N=C/c1c(O)n(Cc2ccc(F)cc2)c(=O)[nH]c1=O)c1ccccc1`, 23.9% (inactive). To `Cc1ccc2c(c1)=NC(=O)/C(=C/c1c(O)[nH]c(=O)[nH]c1=O)C=2` belongs 21.7% (inactive). Take `O=C(Cc1ccccc1)NC(Cc1ccc(Cl)cc1)C(=O)O` (configuration not stated): the inhibition is 28.4% (active). For `O=C(O)c1c[nH]c2ccc(S(=O)(=O)N(CCCl)CCCl)cc12`, the inhibition was 26% (active). To `CC1CC(OP(O)(=S)c2ccc(N(C)C)cc2NC(=O)c2cccs2)CC(C)(C)C1` (configuration not stated) belongs 17.3% (inactive); to `Cc1ccc(S(=O)(=O)NP(=O)(Oc2ccccc2)Oc2ccccc2)cc1`, 51.9% (active); to `NP(=O)(OCCCc1ccccc1)Oc1ccc(Cl)cc1` (configuration not stated), 88.8% (active). `Nc1ccc(C2(c3ccc(N)cc3)CCCCC2)cc1`: the inhibition was 45.2% (active). Consider `O=C(OCCN1CCOCC1)C1(c2ccccc2)CCCC1`, for which the inhibition was 32.4% (active). In the case of `O=C(Cc1ccc(N(CCCl)CCCl)cc1)NC(Cc1ccc(Cl)cc1)C(=O)O` (configuration not stated) it was 63% (active); in that of `BrCC(Br)C1CCC(Br)C(Br)C1` (configuration not stated), 56.7% (active); in that of `O=C(O)C1(c2ccc(Cl)cc2)CCC1`, 37% (active). For the molecule `FC(F)(F)c1cccc(-n2nnnc2C2(N3CCOCC3)CCCCC2)c1`, the inhibition was 23.3% (inactive).

In the case of `Cn1c(O)c(/C=C2\N=c3ccccc3=C2CCNC(=S)NC2CC2)c(=O)n(C)c1=O`, the inhibition is 84.3% (active). In the case of `O=S(=O)(c1ccc(Cl)cc1)c1ccc(Cl)cc1` it was 42.9% (active); in that of `O=P(NS(=O)(=O)c1ccc(Br)cc1)(Oc1ccccc1)Oc1ccccc1`, 78.1% (active); in that of `O=P(O)(Oc1ccccc1)OC(c1ccccc1)C(F)(F)C(F)(F)F` (configuration not stated), 85.5% (active). With `O=C1CC(=O)N(Cc2ccccc2)C(=S)N1`, the inhibition was 15.9% (inactive). Consider `O=c1[nH]c(=S)n(Cc2ccc(F)cc2)c(O)c1C=NCC1CCCO1` (configuration not stated), for which the inhibition is 27.5% (active). To `O=C1CN=C(c2ccccc2)c2ccccc2N1Cc1ccc(C(F)(F)F)cc1` belongs 57.8% (active); to `O=C1NC(=O)C(=Cc2ccc(-c3ccc(F)cc3O)o2)C(=O)N1`, 20.5% (inactive).

Take `Cc1ccc(OCCOc2cccc(C=C3C(=O)NC(=O)NC3=O)c2)cc1`: the inhibition is 36.7% (active). To `O=C(O)CCn1cc(C=C2C(=O)NC(=O)NC2=O)c(-c2ccc(Br)cc2)n1` belongs 36.4% (active); to `O=c1[nH]c(=S)n(Cc2ccc(F)cc2)c(O)c1/C=N/N1CCCCCC1`, 27.4% (active); to `C=C[C@@H]1C[C@@]1(C)[C@@H](NP(=O)(c1ccccc1)c1ccccc1)c1ccccc1`, 29.2% (active). In the case of `CNC(=O)Oc1ccc(C(=O)N2c3ccccc3NC(=O)C2C)cc1` (configuration not stated) it was 43.6% (active). To `O=P(NS(=O)(=O)c1ccc(Cl)cc1)(Oc1ccccc1)Oc1ccccc1` belongs 81.3% (active).

Take `Nc1ccc2cc(Br)ccc2c1`: the inhibition is 70.6% (active). To `O=c1[nH]c(=S)n(Cc2ccc(F)cc2)c(O)c1/C=N/N1CCCCC1` belongs 38.2% (active). To `Cc1ccc(-c2nc3ccc(Cl)cc3n2OC(=O)N(C)C)cc1` belongs 59% (active).

For the origin of these results see PubChem BioAssay AID493034 (The Scripps Research Institute Molecular Screening Center, 2011).
